# Source: PubChem BioAssay (Tox21)
# Where “and” joins values, the source holds several entries; their conditions need not be identical. Equal entries are not always repeated. Results filed as inconclusive are left out. Calls of active or inactive are those of the source. The call rests on the fitted dose curve; in most records, active means well fitted cell-killing curve with a large enough effect in the repeat runs; inconclusive means weak or mixed curves, or effect the other way; inactive means no such curve, though single readings can be large or run the other way.
# Assay: qHTS assay for identifying genotoxic compounds that show differential cytotoxicity against isogenic chicken DT40 cell lines with known DNA damage response pathways - wild type cell line (AID 743012); further: nearly all actives have a fitted effect of over 60% in size
# Conditions: DT40 wild type chicken cells viability, CellTiter-Glo, 40 h; series mostly up to 68.4 µM
# Procedure, shortened: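 Luminescent ATP viability signal (CellTiter-Glo, 30 min RT) recorded after wild type DT40 cells were incubated with compounds for 40 h at 37 C/5% CO2.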
# Potency means the concentration at half of the fitted maximal effect.
row,SMILES,Potency
1,CC(C)N1C(=O)N(c2ccccc2)CSC1=NC(C)(C)C,21.7 µM (active)
2,Clc1ccc(C(c2ccccc2Cl)C(Cl)(Cl)Cl)cc1 (configuration not stated),45.1 µM (active)
3,OC(c1ccc(Cl)cc1)(c1ccc(Cl)cc1)C(Cl)(Cl)Cl,61.1 µM (active)
4,CCCSP(=O)(OCC)SCCC,28.3 µM (active)
5,Oc1ccc(C2(c3ccc(O)cc3)c3ccccc3-c3ccccc32)cc1,68.6 µM (active)
6,C[C@]12CC[C@H]3[C@@H](CCC4=CC(=O)CC[C@@]43C)[C@@H]1CC[C@@H]2O,54.1 µM (active)
7,CC(C)(C)c1cc([N+](=O)[O-])cc(C(C)(C)C)c1O,6.86 µM (active)
8,CCOP(=O)(NC(C)C)Oc1ccc(SC)c(C)c1 (configuration not stated),7.7 µM (active)
9,CC[C@H](C)[C@H]1O[C@]2(C=C[C@@H]1C)C[C@@H]1C[C@@H](C/C=C(\C)[C@@H](O[C@H]3C[C@H](OC)[C@@H](O[C@H]4C[C@H](OC)[C@@H](O)[C@H](C)O4)[C@H](C)O3)[C@@H](C)/C=C/C=C3\CO[C@@H]4[C@H](O)C(C)=C[C@@H](C(=O)O1)[C@]34O)O2,18.8 µM (active) and 3.61 µM (active)
10,CCN(CC)C(=S)[S-].CCN(CC)C(=S)[S-].[Zn+2],1.21 µM (active)
11,Cc1cc(SCc2sc(-c3ccc(C(F)(F)F)c(F)c3)nc2C)ccc1OCC(=O)O,54.5 µM (active)
12,O=C(CCl)Nc1ccccc1,10.9 µM (active)
13,O=C(Nc1ccc2[nH]ccc2c1)c1cc2cc(F)ccc2n1Cc1cccc(F)c1,19.3 µM (active)
14,O=C(CCl)C(Cl)Cl,5.5 µM (active)
15,CCCCCCCCc1ccc(O)cc1,21.8 µM (active)
16,O=c1ssc(Cl)c1Cl,3.44 µM (active)
17,CC(=O)[O-].CC(=O)[O-].O.O.[Cd+2],67.6 µM (active)
18,O=S(=O)(c1ccc(Cl)cc1)c1ccc(Cl)cc1,24.6 µM (active)
19,COC12CC[C@@]3(C[C@@H]1C(C)(O)C(C)(C)C)[C@H]1Cc4ccc(O)c5c4[C@@]3(CCN1CC1CC1)[C@H]2O5 (some centres not stated),54.1 µM (active)
20,CC(C)(C)C(O)/C(=C\c1ccc(Cl)cc1Cl)n1cncn1 (configuration not stated),18.6 µM (active)
21,CCCCCCCCCCCCBr,27.3 µM (active)
22,COc1ccc(N)cc1N,11.7 µM (active)
